# Laboratory results reported in PubChem BioAssay (NCI).
# The panel holds about 83,000 compounds, 20% with a hit somewhere; the sample as a whole holds those more often.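 Percent growth is the endpoint: 0 to 100 indicates growth inhibition (40 means 60% inhibition), 0 means no net growth, and negative values indicate cell death.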 Values without a mark were called inactive. Calls of active or inactive are those of the source. The calls were made as follows: active = growth percent below 10; inactive = the rest.
# Tests used:
# Assay in all cases: NCI-60 one-dose screen, 48 h (100 = growth as untreated, 0 = no growth, -100 = all killed)
# Conditions in all cases: 10 µM unless noted
# [1] = tested on: NCI-H23 lung
# [2] = tested on: NCI-H226 lung
# [3] = tested on: NCI-H322M lung
# [4] = tested on: HOP-62 NSCLC
# [5] = tested on: NCI-H460 lung
# [6] = tested on: HOP-92 NSCLC
# [7] = tested on: NCI-H522 lung
# [8] = tested on: A549/ATCC NSCLC
# [9] = tested on: 786-0 renal
# [10] = tested on: COLO 205 colon
SMILES,growth [1],growth [2],growth [3],growth [4],growth [5],growth [6],growth [7],growth [8],growth [9],growth [10]
Nc1ncc(-c2ccc3ncnc(N4CCc5cc(F)c(Cl)cc54)c3c2)cc1C(F)(F)F,47.6%,28.3%,19.8%,33.1%,28.2%,10.1%,20.3%,21.4%,15.8%,41.8%
COc1ccc(/C=C/C(=O)c2ccc(-n3cc(CN4CCN(c5cc6c(cc5F)c(=O)c(C(=O)O)cn6C5CC5)CC4)nn3)cc2)cc1,78.7%,67.3%,72.8%,75.6%,77.9%,66.6%,67.6%,66.1%,71.9%,98.2%
COc1ccc(-c2cn(Cc3ccc4c(Br)cc(Br)c(O)c4n3)nn2)cc1,95.5%,101%,100%,98.4%,105%,80.3%,58.5%,98.7%,104%,107%
COC(=O)[C@H](C)NC(=O)c1ccc(NC(=O)c2[nH]c(C)c(Cl)c2Cl)c(OCCN)c1,106%,112%,101%,106%,105%,101%,107%,98.1%,98.6%,104%
FC(F)(F)c1cc(N2CCCCC2)nc(NCCCNc2ccnc3cc(Cl)ccc23)n1,27.2%,73.6%,80%,73.5%,74.4%,32.9%,47.4%,50.5%,59.7%,7.41% (active)
O=C(Nc1ccc2[nH]ncc2c1)c1csc(Nc2ccccc2)n1,47.3%,67.2%,46.5%,50.7%,11.9%,77.9%,17.5%,40.7%,38.9%,33.2%
c1ccc2cc(Cn3cc[n+](Cc4ccc5ccccc5c4)c3)ccc2c1,41.6%,52.1%,62.8%,42.1%,39.6%,-13.3% (active),-11.7% (active),67.6%,52.2%,-73.9% (active)
O=[N+]([O-])c1ccc(N/N=C\c2cc(Cl)ccc2O)nc1,32.7%,100%,30.4%,45.6%,12.8%,59.7%,31.3%,50.4%,34%,50.1%
O=c1ccc2nc(-c3ccccc3)nn(-c3ccccn3)c-2c1,90.8%,91.9%,102%,95.9%,106%,55.8%,-59.7% (active),103%,63.5%,-68.8% (active)
CN1CCN(CCCNC(=O)c2c3c(n4ccccc24)C(=O)c2ncccc2C3=O)CC1,-24.3% (active),33.7%,-23.9% (active),25.8%,-60.1% (active),14.9%,-43.4% (active),-25.5% (active),28.5%,-73% (active)
O=C1c2c(c3c4cccnc4[nH]c3c3ccc4ccccc4c23)C(=O)N1O,35.5%,72.3%,77.8%,55.8%,32.4%,81.7%,19.9%,83.6%,68.5%,57.6%
CCOC(=O)c1cnc2sc(-c3ccc(OC)cc3)nc2c1Cl,82%,99.2%,89.2%,112%,100%,94.7%,97.8%,106%,115%,123%
CCOC(=O)CCC(=O)P(=O)(O)O,116%,110%,103%,97.8%,113%,38.9%,84.7%,96.9%,98.6%,93.9%
O=C(/C=C/c1ccc(Cl)cc1)c1ccc(-n2cc(CN3CCN(c4cc5c(cc4F)c(=O)c(C(=O)O)cn5C4CC4)CC3)nn2)cc1,85.4%,76.3%,78.1%,85.5%,82.2%,84.8%,79.1%,89%,78.1%,97.1%
CN1CCN(Cc2ccc(NC(=O)c3cncc(C#Cc4c(N)ncc5c(F)cccc45)c3)cc2C(F)(F)F)CC1,-66.3% (active),14%,-23.7% (active),-80.2% (active),-48% (active),-58.8% (active),-76% (active),-90.6% (active),-79% (active),-83.6% (active)
O=[N+]([O-])c1ccc(Oc2cccc3c(Oc4ccc([N+](=O)[O-])cc4[N+](=O)[O-])cccc23)c([N+](=O)[O-])c1,75.3%,83.9%,92.4%,79.6%,93.4%,62%,74.6%,83%,108%,102%
COc1cc(CNC(=O)CCCC/C=C/C(C)C)ccc1OCc1cn(-c2ccc(C(F)(F)F)cc2)nn1,94.6%,53.6%,96.1%,64.6%,16.7%,13.8%,75.6%,49%,2.94% (active),72.6%
Oc1ccc(C2OCCO2)c2cccnc12,33%,23.4%,92.5%,51.6%,68.1%,68.8%,92.9%,56.3%,97.9%,63.7%
CC1(C)CC[C@]2(CO)CC[C@]3(C)[C@H](CC[C@@H]4[C@@]5(C)CC[C@H](O)C(C)(C)[C@@H]5CC[C@]43C)[C@H]2[C@H]1O,87.1%,79.1%,69.2%,54.6%,21%,105%,84.8%,56.8%,79.3%,93.8%
CCCCCCCCNc1ncnc2c1ncn2Cc1nnc2c3ccccc3c(Cl)nn12,59.6%,39.9%,77.8%,54.3%,53.3%,3.23% (active),52.9%,73.1%,47.7%,65.5%
COc1cc(C(=O)/C=C/c2c(-c3cccs3)nc3sc(C)cn23)cc(OC)c1OC,6.64% (active),33.1%,13.3%,-8.11% (active),-30.6% (active),-2.76% (active),-2.1% (active),10.6%,7.58% (active),2.63% (active)
O=C(/C=C/c1ccco1)c1ccc(Nc2ccnc3cc(Cl)ccc23)cc1,82.1%,111%,39.3%,104%,36%,41.5%,81.9%,62%,76.6%,90.4%
CCN(CC)c1ccc(/C=N/NC(=O)c2ccccc2Nc2ccnc(C(F)(F)F)c2)c(O)c1,40.4%,8.93% (active),39.7%,28%,4.43% (active),19.9%,42.9%,35.8%,16.6%,25.7%
Cc1nc2c(c(-c3ccccc3)n1)Cc1c(ccc3ccccc13)O2,97.8%,82.2%,148%,90.9%,98.1%,81.9%,100%,96%,98.7%,100%
CN(C)c1ccc(Cc2cc(-c3ccccc3)nn(C/C(=N/O)c3ccccc3)c2=O)cc1,57.4%,60.5%,80.4%,75.1%,42.6%,55.9%,41.2%,30.2%,75.4%,58.4%
Nc1nc(N)c2c(n1)NC(c1cccc(Nc3ccnc4cc(C(F)(F)F)ccc34)c1)CC(c1ccc(Cl)cc1)=N2 (stereo not given),64.7%,82.7%,89.3%,52%,20.4%,34.5%,32.6%,40.8%,68.9%,29.5%
NCCCCCNc1noc(Cc2c[nH]c3cc(Br)ccc23)n1,30.9%,61%,33.4%,21.6%,12.8%,19.7%,-38.3% (active),24.6%,43.2%,-0.719% (active)
